Test results reported in PubChem BioAssay (NCI).
Compounds without any hit were thinned out: in the full panel of roughly 83,000, 20% have a hit.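 Interpretation: 100, growth as untreated; towards 0, rising growth inhibition; 0, no net growth; 0 to -100, cell death. Compounds scoring below 10 were considered active.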 Unmarked numbers belong to inactive results. Active and inactive are the calls of the source.

Each compound was assayed on RXF 393 renal (assay: NCI-60 one-dose screen, 48 h (100 = growth as untreated, 0 = no growth, -100 = all killed)). Conditions: 10 µM unless noted.

| SMILES | growth |
| --- | --- |
| CCOC(=O)CC1CSC(Nc2ccccc2)=N1 (stereo unspecified) | 114% |
| O=S(=O)(Nc1cc(Sc2cccc3cccnc23)c(O)c2ccccc12)c1ccccc1 | 28.7% |
| COc1ccc(C(=O)c2cc3c(N)c(C(=O)Nc4ccccc4)sc3nc2C)cc1 | -2.82% (active) |
| N=c1c(S(=O)(=O)c2ccccc2)cc2c(=O)n3ccccc3nc2n1CC1CCCO1 (stereo unspecified) | 113% |
| CC(C)(C)c1cc(Cl)c(O)c(CNCCO)c1 | 98.1% |
| CCN(CC)CCN1C(=O)c2c(c(C)c3c(oc4ccc(O)cc43)c2C)C1=O | 98.2% |
| Fc1cccc(-c2ccc3c(c2)C2(CCNCC2)CN3)c1 | 121% |
| C=CC(=O)Nc1ccc(Oc2nccc(Nc3nnc(-c4ccc(C)cc4)s3)n2)cc1 | 88% |
| NC1(CO)COC(c2ccccc2)OC1 (stereo unspecified) | 104% |
| CCNc1ccc(-c2nc3ccccc3n3cccc23)cc1 | 87.7% |
| CC[N+]1(CC)CC[N+]2(CCCC(C)CC2)CC1 (stereo unspecified) | 113% |
| N=C(N)c1ccc(-c2ccc(-c3ccccc3)s2)cc1 | 78.7% |
| O=C(CSc1nc(-c2ccccc2)cc(=O)[nH]1)Nc1nc(-c2ccccc2)cs1 | 87.4% |
| Cc1nnc(-c2ccc3c(c2)nc(/C=C/c2ccccc2)n3C2CCCCC2)o1 | 84.6% |
| O=S(=O)(NCCNc1nccc(-c2c(-c3ccc(F)c(O)c3)nc3sccn23)n1)c1ccc(F)cc1 | -4.56% (active) |
| CCN(CC)CCCN1C(=O)c2c(c(C)c3c(oc4ccc(O)cc43)c2C)C1=O | 61.3% |
